Bioassay records as filed in PubChem.
SUMO Mot1 rescue: yeast Mot1-301 growth rescue at high temperature, primary screen, SUMOylation pathway inhibitor project, S. cerevisiae, ATP luminescence, 38.5C; S. cerevisiae Mot1-301 growth rescue; percent above DMSO median, 100 means doubled; growth rescue, % at 18.8 µM; actives 1% (n = 320,000); AID 2716, 2010;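 active means every valid replicate shows activation above 250% relative to neutral control wells; inactive means the rest, any valid replicate at or below 250%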;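 further: OY570 slx delta 5 strain wells were the positive control but not used for scaling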
CHT PAM: CHT positive allosteric modulators, primary screen, cell-based, membrane potential dye, choline EC20; CHT-expressing cells; stronger effect = higher value; LV-AA mutant CHT in HEK293 cells; AID 488977, 2010; B-score at 10 µM; actives 0.49% (n = 310,000); High affinity choline transporter 1 (Homo sapiens), Q9GZV3;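 active means initial fluorescence not abnormally high and integrated response B-score, plate-corrected, over 3 SD above library mean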
Target sequence (Q9GZV3 whole entry, looked up): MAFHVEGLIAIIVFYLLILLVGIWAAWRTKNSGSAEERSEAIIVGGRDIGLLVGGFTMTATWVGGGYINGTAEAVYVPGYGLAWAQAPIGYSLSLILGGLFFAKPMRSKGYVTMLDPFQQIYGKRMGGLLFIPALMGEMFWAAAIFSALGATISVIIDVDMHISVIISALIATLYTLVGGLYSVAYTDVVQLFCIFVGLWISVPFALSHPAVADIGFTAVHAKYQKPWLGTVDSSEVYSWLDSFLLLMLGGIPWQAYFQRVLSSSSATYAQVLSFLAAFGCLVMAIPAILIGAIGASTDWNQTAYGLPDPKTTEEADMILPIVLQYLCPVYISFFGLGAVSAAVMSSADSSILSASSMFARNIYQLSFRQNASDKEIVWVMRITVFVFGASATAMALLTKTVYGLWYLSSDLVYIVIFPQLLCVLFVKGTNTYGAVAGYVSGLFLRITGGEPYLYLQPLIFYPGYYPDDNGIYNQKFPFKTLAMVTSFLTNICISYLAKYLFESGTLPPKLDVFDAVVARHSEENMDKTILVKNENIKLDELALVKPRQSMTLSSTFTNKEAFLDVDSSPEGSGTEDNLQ
NALP1 inh: NALP1 inflammasome inhibitors in reconstituted yeast, colorimetric, S. cerevisiae, triplicate retest. actives 0.61% (n = 280,000). S. cerevisiae NALP1/ASC/caspase-1 growth, X-gal OD620, 72 h. AID 2071, 2009. inhibition, % at 10 µM; in the data active means inhibition mostly above about 24%, no sharp cut-off; inactive means mostly below about 32%
Bfl-1 A1 inh: caspase 3/7 activation in MEF A1-2A-BIM cells, primary screen, A1 inhibitor project, cell-based, luminescence, HTS | caspase activation, % (test concentration not listed) | actives 0.066% (n = 330,000) | Caspase-Glo 3/7 luminescence, 3 h; percent of clofoctol response, vehicle zero;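 active means over half of replicate activation scores above 10%, or exactly half above 10 with the replicate mean above 10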
CHT block: inhibitors of human choline transporter CHT; B-score at 10 µM; CHT-expressing cells, membrane potential dye, choline response; stronger effect = lower value; actives 0.86% (n = 310,000); High affinity choline transporter 1 (Homo sapiens), Q9GZV3;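 active means B-score over 3 SD under the library average, and starting fluorescence ratio not unusually high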;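 further: choline stimulus applied at its EC90 after an EC20 pre-addition; B-score computed on integrated fluorescence ratio after choline addition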
NALP3 yeast inh: NALP3 inflammasome inhibitors in reconstituted yeast, primary screen, luminescence, uHTS; Yeast reconstituted NLRP3/ASC/caspase-1, beta-gal luminescence, 24 h; inhibition, % at 10 µM; actives 0.39% (n = 330,000); AID 2825, 2010;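 active means inhibition of 50% or more; inactive means inhibition below 50%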;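 further: plate controls were induced DMSO wells for no effect and uninduced yeast grown without galactose for full effect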
CHT block conf: CHT inhibitors, confirmation, cell-based, membrane potential dye, duplicate | shares compounds with CHT block | CHT-expressing cells, choline membrane potential dye; LV-to-AA substituted CHT, HEK293 cells | CHT activity remaining % of control (stronger effect = lower value), % at 10 µM | actives 70% (n = 2,400) | AID 493221, 2011;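 active means choline transporter activity left, mean of duplicates at 10 µM, below buffer-only control mean minus 3 SD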;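 further: depolarization triggered by choline at its EC90 following an EC20 pre-addition; 0% = hemicholinium-3 full block and 100% = buffer-only control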
HEK293 MPD ctr: membrane potential effects in parental HEK293, counter-screen for CHT inhibitor project, cell-based, membrane potential dye. actives 4% (n = 2,400). AID 493222, 2011. choline response; active = decrease or increase beyond buffer ±3SD. shares compounds with CHT block. membrane potential ratio readout (active if shifted either direction beyond buffer ±3SD; no single direction) at 10 µM;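 further: parental cells lack the transporter so any hit is non-specific; ratio is peak minus trough fluorescence over baseline after EC90 choline challenge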
Starred values were filed as active, the others as inactive; i = inactive; x = no result shown. Shown are actives, neighbours in structure and some others; about 3% of the full set was active somewhere.

SMILES	SUMO Mot1 rescue	CHT PAM	NALP1 inh	Bfl-1 A1 inh	CHT block	NALP3 yeast inh	CHT block conf	HEK293 MPD ctr
Cc1ccc(OCC(=O)NNC(=S)NC(=O)C(C)(C)C)c(Br)c1	-12.6	i	-4.7	1.4	-10.1*	37.0	54.7%*	i
O=C(Nc1nnc(C2CC2)s1)C1COc2ccccc2O1 (configuration not stated)	-19.5	i	-2.9	-2.9	i	32.9	x	x
OCCN1CCN(CCCN2c3ccccc3Sc3ccc(Cl)cc32)CC1	-20.5	i	32.0	1.4	i	14.0	x	x
Cc1cccc(/C=N/NC(=O)c2ccncc2)n1	-6.4	i	-2.1	-0.2	i	12.3	x	x
CC1CCN(C(=O)c2cc3ccccc3cc2O)CC1	212.4	i	8.2	-0.3	i	13.6	x	x
CCN(C[C@H]1N[C@@](CC)(C(=O)OC)[C@H]2C(=O)N(Cc3ccccc3)C(=O)[C@@H]12)S(=O)(=O)c1ccc(C(C)(C)C)cc1	8.7	x	x	-0.1	x	1.1	x	x
O=C(COC(=O)/C=C/c1ccc(OC(F)F)cc1)NC1CCCCCC1	-9.9	x	x	0.3	x	29.5	x	x
O=C(c1ccc(F)cc1)N1CCC(C(=O)N2CCN(c3ncccn3)CC2)CC1	-4.6	x	x	1.0	x	11.2	x	x
CC1(C)c2[nH]c3ccccc3c2C[C@@H]2C(=O)N(Cc3ccccc3)C(=O)N21	4.0	i	x	-0.6	-6.19*	15.3	57.4%*	i
CCC(C(=O)NCCCN1CC(C)CC(C)C1)n1nc(C)c2sc3ccccc3c2c1=O (configuration not stated)	-10.6	i	-0.4	0.4	-8.8*	11.0	16.5%*	i
COc1ccc(CN(C(=O)c2ccc3c(c2)OCCO3)C(C(=O)NC2CCCCC2)c2ccc3ncccc3c2)cc1 (configuration not stated)	-5.3	i	5.3	-0.1	-9.2*	19.1	16.3%*	i
CS(=O)(=O)c1ncc(Cl)c(C(=O)Nc2ccc(N3CCOCC3)cc2)n1	-3.4	i	x	3.3	-6.92*	-4.7	55.8%*	i
Cc1cccc(OCCSc2nc3ccccc3n2CCC(=O)O)c1	-8.3	i	10.9	1.5	i	5.8	x	x
COc1ccccc1NC(=O)c1ccc(Br)c(S(=O)(=O)N2CCCC2)c1	-6.9	i	6.0	-0.5	i	-38.6	x	x
CCn1cc(C(=O)O)c(=O)c2cnc(N3CCN(C(=S)NC(=O)c4ccc(OC)cc4)CC3)nc21	-17.8	i	-13.8	0.3	i	12.1	x	x
COc1ccc(NC(=O)/C(C#N)=C\c2ccc(-c3cc(C(=O)O)ccc3C)o2)cc1	-9.4	i	6.1	0.8	i	2.2	x	x
N=c1c2c(ncn1Cc1ccco1)Oc1cc(O)ccc1C2c1ccccc1 (configuration not stated)	-18.2	i	8.7	0.1	i	-7.5	x	x
Cc1cc(S(=O)(=O)NCc2ccncc2)c(C)cc1Br	-5.8	i	10.4	0.3	-5.01*	18.3	67.0%*	i
CC(C)(C)N/N=C/c1cc(Cl)cc([N+](=O)[O-])c1O	2.8	i	39.8	0.8	-5.85*	44.2	58.6%*	i
CCc1ccc2c(c1)C(c1ccc(N3CCOCC3)cc1)=NNC(c1ccncc1)=N2	-13.2	i	-17.6	0.3	i	4.4	x	x
O=C(Nc1ncc([N+](=O)[O-])s1)C1CC(=O)N(c2ccc(F)cc2)C1 (configuration not stated)	55.5	i	-15.9	-1.0	-6.66*	24.1	39.9%*	i
O=C1NCCCc2c1oc1ccc(O)cc21	-7.9	i	3.7	-1.3	i	-0.1	x	x
COCCn1c(SCC(=O)NC2CC2)nc2ccccc21	-7.4	x	x	0.2	x	14.9	x	x
Fc1cccc(Cc2noc(CN3CCC(c4ccncc4)CC3)n2)c1	-21.0	i	16.5	0.1	-5.6*	15.9	29.7%*	i
Cc1cc(C)cc(OCC(O)CN2CCC(CN3C(=O)c4cccc5cccc(c45)C3=O)CC2)c1 (configuration not stated)	-47.7	i	x	0.2	-5.52*	16.8	57.6%*	i
SMILES	SUMO Mot1 rescue	CHT PAM	NALP1 inh	Bfl-1 A1 inh	CHT block	NALP3 yeast inh	CHT block conf	HEK293 MPD ctr
CCOc1ccc(C(=O)Nc2ccccc2N2CCN(C(=O)c3ccccc3)CC2)cc1[N+](=O)[O-]	-5.2	i	24.3	-0.5	i	-3.2	x	x
O=C(Cn1ncc2c([nH]c3ccccc32)c1=O)N1CCN(c2ccccn2)CC1	0.1	i	10.4	-0.7	i	4.6	x	x
COc1ccc(-c2csc(NC(=O)c3ccccc3OC)c2C(=O)O)cc1OC	-20.2	i	-9.1	0.5	i	7.5	x	x
CCOC(=O)N1CCN(C2CCCN(C(=O)c3cccc(Cl)c3)C2)CC1 (configuration not stated)	-16.2	i	18.8	-0.2	i	10.8	x	x
CCc1nn(C(C)C(=O)NC(C)CCc2ccco2)c(=O)c2cc3occc3n12 (configuration not stated)	-3.9	i	10.3	0.3	-5.92*	7.1	49.0%*	-13.7*
O=C(Nc1ccc(S(=O)(=O)Nc2cnc3ccccc3n2)cc1)c1cc(F)c(F)cc1Cl	6.0	i	9.8	0.2	-6.57*	5.4	27.0%*	i
CCCOP(=O)(c1ccc(N(C)C)cc1)C(O)c1ccc(Br)cc1 (configuration not stated)	-1.7	i	-2.8	1.1	-5.77*	4.9	68.0%*	i
CNCCCC1c2ccccc2C=Cc2ccccc21	-2.8	i	24.6	0.1	i	30.5	x	x
N#Cc1c(NCCN)nc(-c2ccccc2)c2c1CCCC2	7.1	i	-6.7	-0.3	-6.28*	31.7	39.6%*	i
CC1Cc2ccccc2N1C(=O)CCS(=O)(=O)c1ccc2c(c1)NC(=O)CS2 (configuration not stated)	-6.3	i	5.7	0.0	-4.99*	6.7	i	i
Cc1cc(=O)oc2cc(OCCc3ccccc3)ccc12	-6.9	i	6.2	-0.7	i	31.5	x	x
O=C(NC1CCCCC1)C(c1ccc2ncccc2c1)N(Cc1ccc2c(c1)OCO2)C(=O)c1cccs1 (configuration not stated)	133.9	i	11.0	-0.3	-10.3*	6.4	25.2%*	i
